# From PubChem BioAssay
# eIF4H FP inh: inhibitors of RNA binding by human eIF4H. 0.94% of 290,000 active. inhibition, % at 35 µM. AID 2012. eIF4H fluorescence polarization binding assay;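 further: calls also rest on retests at 20 µM and on dose response follow-up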
# eIF4E-4G inh: eIF4E/eIF4G interaction inhibition in translation initiation; inhibition, % at 21.7 µM; 0.37% of 220,000 active; P63073+Q04637; TR-FRET eIF4E-eIF4GI(517-606) binding, 2 h;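 active means inhibition above about 30%, limit read from the data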;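 further: 0% = full FRET control wells and 100% = background wells lacking eIF4GI fragment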
# Target sequence (P63073 whole entry, looked up, the tested form may be a part): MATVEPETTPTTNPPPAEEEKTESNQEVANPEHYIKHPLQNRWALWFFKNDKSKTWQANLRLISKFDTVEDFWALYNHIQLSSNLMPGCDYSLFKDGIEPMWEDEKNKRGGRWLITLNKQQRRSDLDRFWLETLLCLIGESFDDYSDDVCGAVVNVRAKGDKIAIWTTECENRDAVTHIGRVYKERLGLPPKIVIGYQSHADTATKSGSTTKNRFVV
# Target sequence (Q04637 whole entry, looked up, the tested form may be a part): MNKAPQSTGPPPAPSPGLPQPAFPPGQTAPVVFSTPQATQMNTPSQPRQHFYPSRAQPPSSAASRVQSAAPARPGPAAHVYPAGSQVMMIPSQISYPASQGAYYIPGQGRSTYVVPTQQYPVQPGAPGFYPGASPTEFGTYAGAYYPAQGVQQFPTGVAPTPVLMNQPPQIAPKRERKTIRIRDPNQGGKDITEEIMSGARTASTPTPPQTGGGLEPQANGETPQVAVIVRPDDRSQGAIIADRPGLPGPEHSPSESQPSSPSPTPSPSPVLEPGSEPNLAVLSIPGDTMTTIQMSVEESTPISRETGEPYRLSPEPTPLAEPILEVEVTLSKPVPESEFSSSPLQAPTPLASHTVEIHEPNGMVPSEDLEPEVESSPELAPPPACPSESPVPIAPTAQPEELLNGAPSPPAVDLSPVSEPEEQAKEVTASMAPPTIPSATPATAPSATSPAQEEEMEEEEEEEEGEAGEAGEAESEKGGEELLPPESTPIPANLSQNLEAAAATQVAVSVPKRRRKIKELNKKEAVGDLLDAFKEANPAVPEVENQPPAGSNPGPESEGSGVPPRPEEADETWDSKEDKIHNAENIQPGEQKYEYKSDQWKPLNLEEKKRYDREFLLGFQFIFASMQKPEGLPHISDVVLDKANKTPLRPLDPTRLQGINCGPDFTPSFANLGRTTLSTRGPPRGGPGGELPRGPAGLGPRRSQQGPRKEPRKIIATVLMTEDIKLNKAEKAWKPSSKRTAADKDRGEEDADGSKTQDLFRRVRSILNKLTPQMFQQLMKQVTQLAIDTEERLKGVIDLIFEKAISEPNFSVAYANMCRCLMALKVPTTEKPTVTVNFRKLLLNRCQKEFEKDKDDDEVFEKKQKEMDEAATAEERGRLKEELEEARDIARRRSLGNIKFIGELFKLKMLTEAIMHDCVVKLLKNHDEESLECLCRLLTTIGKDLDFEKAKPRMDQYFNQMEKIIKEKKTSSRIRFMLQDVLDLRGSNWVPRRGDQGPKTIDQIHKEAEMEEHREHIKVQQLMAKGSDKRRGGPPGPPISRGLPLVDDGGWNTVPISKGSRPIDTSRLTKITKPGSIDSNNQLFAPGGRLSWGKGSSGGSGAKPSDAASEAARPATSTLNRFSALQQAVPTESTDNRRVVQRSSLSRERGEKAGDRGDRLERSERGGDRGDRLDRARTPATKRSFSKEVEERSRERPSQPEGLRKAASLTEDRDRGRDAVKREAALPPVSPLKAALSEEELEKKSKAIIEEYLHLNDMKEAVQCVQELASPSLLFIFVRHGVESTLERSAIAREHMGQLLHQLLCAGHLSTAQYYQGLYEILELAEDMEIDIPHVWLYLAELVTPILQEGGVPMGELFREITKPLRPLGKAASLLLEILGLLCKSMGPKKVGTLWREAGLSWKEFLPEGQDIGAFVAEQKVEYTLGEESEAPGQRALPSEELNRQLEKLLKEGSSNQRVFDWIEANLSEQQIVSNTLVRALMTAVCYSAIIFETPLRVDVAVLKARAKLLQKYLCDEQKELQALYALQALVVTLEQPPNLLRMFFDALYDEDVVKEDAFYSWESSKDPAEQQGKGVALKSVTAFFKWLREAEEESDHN
# MLLE-PAM2 inh: inhibitors of microRNA-mediated deadenylation, human PABP1 MLLE binding; AID 588489; GST-MLLE / FITC-PAM2 fluorescence polarization; inhibition, % at 20 µM; 0.36% of 360,000 active; in the data active means inhibition above about 35%, passing the limit was not always enough;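 further: plate controls were DMSO wells with GST-MLLE for no effect and wells lacking GST-MLLE protein for full effect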
# PABP FP inh: PABP-poly(A) binding inhibition. P11940. PABP-poly(A) RNA binding, fluorescence polarization. calls only at 35 µM. 1% of 290,000 active;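 further: calls also rest on retests at 20 µM and on dose response follow-up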
# PERK inh: blocks human PERK kinase | 0.17% of 220,000 active | inhibition, % at 5.6 µM | AID 1416 | CHO PERK-DD fusion, SEAP luminescence translation reporter | Q9NZJ5;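 active means inhibition above the mean inhibition of all tested compounds plus 3 SD, set separately per screening campaign, cut at about 2.9% in these data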;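 further: PERK kinase domain activated by AP20187 dimerizer at 100 nM; 0% = DMSO with dimerizer and 100% = rapamycin at 8.4 µM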
# * hit, by the source's call; i = inactive; u = inconclusive; x = no result given; + = active, no number; [ ] = dose if it differs, or a comment. Compounds with a hit are over-represented: about 1.6% of the library has one in this group of screens. Unless noted, how the calls were made is not given here.
SMILES,eIF4H FP inh,eIF4E-4G inh,MLLE-PAM2 inh,PABP FP inh,PERK inh
Nc1ccc(S(=O)(=O)Nc2cnc3ccccc3n2)cc1,-10,-6,10,i,0
O=C(C1=NN(c2ccccc2)C2C(=O)N(c3cccc(Cl)c3)C(=O)C12)c1ccccc1 (centres undefined),u,10,7,+,-1
Cc1ccc(C(=O)Nc2ccccc2N2CCCCC2)cc1,-6,x,-7,i,x
O=C1Nc2ccccc2SC(c2ccccc2)C1O (centres undefined),u,36*,-3,+,0
COc1ccc(N2CC(NS(=O)(=O)c3cccs3)CC2=O)cc1 (centres undefined),x,x,-8,x,x
COc1ccccc1CNC(=O)C1CC(c2ccccc2[N+](=O)[O-])=NO1 (centres undefined),54,-3,14,+,-1
CCCCCC(=O)NNC(=S)NC(=O)c1ccc([N+](=O)[O-])cc1,62,-3,39*,i,0
N#CC1=C(N)C(C#N)(C#N)C(c2cccnc2)C2CCCC=C12 (centres undefined),120*,-17,x,i,0
COc1ccc2c3c(cccc13)C(=O)N(O)C2=O,95,-1,40*,i,1
CCOC(=O)c1sc2nc3c(SCCC(=O)O)cc(C(=O)c4cc(OC)ccc4O)cn3c(=O)c2c1C,81,57*,-81,i,1
Cc1ccc(CSc2ccc(-c3ccco3)nn2)cc1,66,-2,12,i,1
O=C(O)CC(c1ccccc1)n1cccc1 (centres undefined),-14,-14,4,i,1
Cc1[nH]c(=O)[nH]c(=O)c1/C=C/C(=O)OCC(C)C,u,5,8,+,1
O=C(Nc1ccccc1N1CCCC1)c1cc2ccccc2o1,9,-9,41*,i,-1
O=C1NC(c2ccccc2)(C(F)(F)F)SC2=CCCCCN12 (centres undefined),-2,-3,42*,i,0
CC(=O)N/C(=C\c1ccccc1)C(=O)OC(C)C(=O)c1ccccc1 (centres undefined),x,x,-9,x,x
CCc1ccc(C(C)NC(=S)NC2CCCCC2)cc1 (centres undefined),-2,x,-24,i,x
NS(=O)(=O)c1ccc(Nc2nc3ccccc3nc2NS(=O)(=O)c2cccc([N+](=O)[O-])c2)cc1,3,-1,9,i,0
O=C(CCl)N1N=C(c2ccco2)CC1c1ccco1 (centres undefined),54*,x,7,+,x
CC(C)(C)OC(=O)C[C@H]1C/C=C\C[C@H](CC(=O)N(CCO)Cc2ccccc2)C(=O)N[C@H](C(C)(C)C)COC1=O,x,x,-3,x,x
CCC(C)c1ccccc1NC(=O)C(C)OC(=O)CN1C(=O)NC(C)(C)C1=O (centres undefined),x,x,-13,x,x
CC(C)C1Nc2ccc(S(N)(=O)=O)cc2C2C=CCC21 (centres undefined),24,-1,2,i,2
CCOc1ccc2nc(N3C(=O)/C(=C/c4ccc(Cl)cc4)NC3=S)sc2c1,27,26,-22,i,1
O=C(NC1CCCCC1)C1CC(=O)N(c2cccc([N+](=O)[O-])c2)C1 (centres undefined),-4,7,-9,u,0
Oc1ccc(/C=N/NC(=S)Nc2cccnc2)cc1,-5,4,38*,i,1
SMILES,eIF4H FP inh,eIF4E-4G inh,MLLE-PAM2 inh,PABP FP inh,PERK inh
N#CC1=C(N)Nc2nc3ccccc3n2C1c1ccc(Cl)cc1 (centres undefined),-12,-3,-8,i,-1
CC1(OC(=O)c2cccs2)C(=O)C=C2C=C3CCCN3C=C2C1=O (centres undefined),95*,24,0,+,x
Oc1ccc(Cl)cc1C1=NNC(c2cc(Br)cc3c2OCOC3)C1 (centres undefined),-9,-2,-21,i,0
CC(c1nc2ccccc2n1Cc1ccccc1)N1CCCCC1 (centres undefined),4,x,-10,i,x
O=CNCCCc1nc2ccccc2n1CCc1ccccc1,1,x,-2,i,x
O=C1NC(c2ccc3c(c2)OCO3)Oc2ccccc21 (centres undefined),1,37*[fluorescence artefact?],6,i,0
Cc1onc(-c2ccccc2)c1C(=O)Nc1nnc(CC(C)C)s1,-15,x,6,i,x
CCCCCCn1c(-c2cccs2)n[nH]c1=S,+,0,14,+,0
Cn1cc(Br)c(NS(=O)(=O)c2ccc(Cl)s2)n1,8,-3,18,i,0
O=C1C(Cl)=C(N2CCC(C(=O)O)CC2)C(=O)c2ccccc21,13,9,55*,i,0
N#CC1=C(N)C2=CCCC[C@H]2[C@H](c2ccccc2)C1(C#N)C#N,89*,-2,6,+,0
O=C(N/N=C/c1ccco1)c1cccc(N2Cc3ccccc3C2)c1,91*,7,-2,+,1
COc1ccccc1NS(=O)(=O)c1ccc(N/N=C/C=C/c2ccccc2[N+](=O)[O-])c([N+](=O)[O-])c1,-1,2,-8,i,0
Cc1cc2ccccc2n1CCNC(=O)C1CCCC1,u,-3,24,+,-1
O=C(O)c1c(Cl)c(Cl)c(Cl)c(Cl)c1C(=O)OCC1CCCO1 (centres undefined),x,x,3,x,x
CC(=O)c1cccc(NC(=O)c2cc(C(C)C)on2)c1,0,-4,10,i,0
Cc1cc(C)cc(NC(=O)CCN2CCCC2)c1,-12,-1,-19,+,0
CN1CCCCc2c1[nH]c1ccccc1c2=O,59*,3,15,+,0
CC(C)(C)C(=O)Nc1ccccc1N1CCN(C(=O)c2ccc(Cl)cc2)CC1,86*,-16,-5,+,-1
Clc1ccc(Cc2ccccn2)cc1,x,x,6,x,x
COCCOC(=O)C(CC(=O)O)NCc1ccco1 (centres undefined),4,1,10,i,4.0*
COCC(=O)NCc1ccc2c(c1)cc(C)n2C,28,-3,34,i,0
O=C(/C=C/c1ccco1)NC(=S)Nc1cccc(C(=O)O)c1,86*,x,20,+,x
O=C(COC(=O)c1cccs1)NCc1ccco1,28,x,-10,i,x
O=C1C(NS(=O)(=O)c2ccccc2)=C(N2CCN(c3ccc(F)cc3)CC2)C(=O)c2ccccc21,14,-7,16,i,-1
COc1ccc(C)c2sc(=NC(=O)c3ccc(C(C)=O)cc3)n(C)c12,90*,7,13,+,1
CCN1C/C(=C/c2sccc2C)c2nc3ccccc3c(C(=O)O)c2C1,72*,-16,17,+,1
